Experiment in all cases: peptide microarray binding signal (635 nm), min-max normalized on array (fraction of array maximum); higher = stronger binding
Holding throughout (conditions): peptide region: H3 112-124

Test [1] concerns the target T1, HaloTag-ATRX ADD domain (163-292).
T1 chain: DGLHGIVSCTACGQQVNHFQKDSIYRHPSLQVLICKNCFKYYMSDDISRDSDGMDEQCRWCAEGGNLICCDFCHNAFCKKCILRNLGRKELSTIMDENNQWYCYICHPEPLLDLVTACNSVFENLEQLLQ
Summed up: (§1)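 Arrays carried histone 13-mer peptide–cellulose conjugates printed in triplicate on nitrocellulose alongside a Cy3 tracer. After overnight blocking at 4°C, they were incubated for 1 h at 4°C with biotin-labelled HaloTag reader fusions (10 nM to 1 μM) plus streptavidin-Alexa Fluor 647, or with rabbit histone antibodies (1:10,000 to 1:2,000) plus anti-rabbit Alexa 647. Scanning on an Axon GenePix 4000B used 635 nm for signal and 532 nm for misprints. The binding signal reported is each triplicate's mean spot intensity after per-library min-max scaling.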

Test [2] deals with HaloTag-ING2 PHD (mouse Ing2 200-280). Summed up:
as §1

The target of test [3] is anti-H3K4me3 antibody ab8580. Put shortly: as §1
The target in test [4] is anti-H3K9me3 antibody ab8898. Summed up: as §1
The mark [5] stands for this setting: peptide modifications: H3K115ac, binder concentration: 1:2,000 dilution.
Setting [6] is: peptide modifications: H3K115ac, binder concentration: 1:10,000 dilution.
Where [7] appears, read: peptide modifications: H3K115me2 H3R116cit, binder concentration: 1:2,000 dilution.
Where [8] appears, read: peptide modifications: H3K115me2 H3R116cit, binder concentration: 1:10,000 dilution.
The mark [9] stands for this setting: peptide modifications: H3K115me1, binder concentration: 1:2,000 dilution.
[10] abbreviates: peptide modifications: H3K115me1, binder concentration: 1:10,000 dilution.
[11] abbreviates: peptide modifications: H3K115me2 H3K122me3, binder concentration: 1:2,000 dilution.
The mark [12] stands for this setting: peptide modifications: H3K115me2 H3K122me3, binder concentration: 1:10,000 dilution.
[13] abbreviates: peptide modifications: H3K115ac H3R116me2s, binder concentration: 1:2,000 dilution.
[14] abbreviates: peptide modifications: H3K115ac H3R116me2s, binder concentration: 1:10,000 dilution.
The mark [15] stands for this setting: peptide modifications: H3K115me1 H3K122me3, binder concentration: 1:2,000 dilution.
The mark [16] stands for this setting: peptide modifications: H3K115me1 H3K122me3, binder concentration: 1:10,000 dilution.
The mark [17] stands for this setting: peptide modifications: H3K115me2 H3K122me2, binder concentration: 1:2,000 dilution.
[18] abbreviates: peptide modifications: H3K115me2 H3K122me2, binder concentration: 1:10,000 dilution.
[19] abbreviates: peptide modifications: H3K115me1 H3R116cit, binder concentration: 1:2,000 dilution.
[20] abbreviates: peptide modifications: H3K115me1 H3R116cit, binder concentration: 1:10,000 dilution.
Setting [21] is: peptide modifications: H3K115me1 H3R116me2a, binder concentration: 1:2,000 dilution.
[22] abbreviates: peptide modifications: H3K115me1 H3R116me2a, binder concentration: 1:10,000 dilution.
[23] abbreviates: peptide modifications: H3K115me1 H3K122ac, binder concentration: 1:2,000 dilution.
The mark [24] stands for this setting: peptide modifications: H3K115me1 H3K122ac, binder concentration: 1:10,000 dilution.

± gives the standard deviation.

B1: H3 112-124 I H A Kac R V T I M P K D I (peptide)
chain: IHAKRVTIMPKDI
For the molecule B1, the “peptide microarray binding signal” value in test [1] (peptide modifications: H3K115ac, binder concentration: 50 nM) was found to be 0.0131 ± 0.00019; in test [1] (peptide modifications: H3K115ac, binder concentration: 500 nM), 0.0422 ± 0.0053; in test [2] (peptide modifications: H3K115ac, binder concentration: 10 nM), 0.0158 ± 0.0028; in test [2] (peptide modifications: H3K115ac, binder concentration: 100 nM), 0.0152 ± 0.00051; in test [3] (setting [5]), 0.00323 ± 0.00038; in test [3] (setting [6]), 0.00228 ± 0.00013. In addition, the entries for the “peptide microarray binding signal” value in test [4] (setting [5]) and in test [4] (setting [6]) were 0.00832 ± 0.00014 and 0.00329 ± 0.00029, respectively.

B2: H3 112-124 I H A Kme2 Rcit V T I M P K D I (peptide)
chain: IHAKRVTIMPKDI
Regarding B2, the “peptide microarray binding signal” value in test [1] (peptide modifications: H3K115me2 H3R116cit, binder concentration: 50 nM) came out at 0.00386 ± 8.5e-05; in test [1] (peptide modifications: H3K115me2 H3R116cit, binder concentration: 500 nM) it was 0.008 ± 0.00037; in test [2] (peptide modifications: H3K115me2 H3R116cit, binder concentration: 10 nM), 0.0196 ± 0.00092; in test [2] (peptide modifications: H3K115me2 H3R116cit, binder concentration: 100 nM) it was 0.0271 ± 0.0013; in test [3] (setting [7]), 0.00257 ± 8.7e-05; in test [3] (setting [8]) it was 0.00211 ± 6.7e-05. In addition, the “peptide microarray binding signal” value was determined as 0.00118 ± 5.6e-05 in test [4] (setting [7]) and 0.00133 ± 4e-05 in test [4] (setting [8]).

B3: H3 112-124 I H A Kme R V T I M P K D I (peptide)
chain: IHAKRVTIMPKDI
On to B3, for which the “peptide microarray binding signal” value in test [1] (peptide modifications: H3K115me1, binder concentration: 50 nM) turned out to be 0.00774 ± 0.00015; in test [1] (peptide modifications: H3K115me1, binder concentration: 500 nM) it was 0.0198 ± 0.0023; in test [2] (peptide modifications: H3K115me1, binder concentration: 10 nM) it was 0.00668 ± 0.00016; in test [2] (peptide modifications: H3K115me1, binder concentration: 100 nM), 0.0314 ± 0.0099; in test [3] (setting [9]), 0.00168 ± 0.00023; in test [3] (setting [10]) it was 0.001997 ± 1.8e-05. The “peptide microarray binding signal” value in test [4] (setting [9]) came out at 0.0034 ± 0.00038; in test [4] (setting [10]), 0.00236 ± 0.00015.

B4: H3 112-124 I H A Kme2 R V T I M P Kme3 D I (peptide)
chain: IHAKRVTIMPKDI
Regarding B4, the “peptide microarray binding signal” value was determined as 0.00401 ± 7.2e-05 in test [1] (peptide modifications: H3K115me2 H3K122me3, binder concentration: 50 nM); 0.0105 ± 0.00042 in test [1] (peptide modifications: H3K115me2 H3K122me3, binder concentration: 500 nM); 0.0258 ± 0.0013 in test [2] (peptide modifications: H3K115me2 H3K122me3, binder concentration: 10 nM); 0.0359 ± 0.0052 in test [2] (peptide modifications: H3K115me2 H3K122me3, binder concentration: 100 nM); 0.00289 ± 0.00018 in test [3] (setting [11]); 0.00274 ± 0.00017 in test [3] (setting [12]). Besides, the figures for the “peptide microarray binding signal” value in test [4] (setting [11]) and in test [4] (setting [12]) were 0.0105 ± 0.0013 and 0.00536 ± 0.00056, respectively.

B5: H3 112-124 I H A Kac Rme2s V T I M P K D I (peptide)
chain: IHAKRVTIMPKDI
As for B5, the “peptide microarray binding signal” value was 0.005956 ± 4.1e-05 in test [1] (peptide modifications: H3K115ac H3R116me2s, binder concentration: 50 nM); 0.0125 ± 0.0017 in test [1] (peptide modifications: H3K115ac H3R116me2s, binder concentration: 500 nM); 0.0167 ± 0.0042 in test [2] (peptide modifications: H3K115ac H3R116me2s, binder concentration: 10 nM); 0.0203 ± 0.0028 in test [2] (peptide modifications: H3K115ac H3R116me2s, binder concentration: 100 nM); 0.00436 ± 0.00063 in test [3] (setting [13]); 0.00576 ± 0.00047 in test [3] (setting [14]). Moreover, the “peptide microarray binding signal” value in test [4] (setting [13]) came out at 0.00375 ± 0.00054; in test [4] (setting [14]) it was 0.00398 ± 0.00024.

B6: H3 112-124 I H A Kme R V T I M P Kme3 D I (peptide)
chain: IHAKRVTIMPKDI
Take B6: the “peptide microarray binding signal” value in test [1] (peptide modifications: H3K115me1 H3K122me3, binder concentration: 50 nM) is 0.00583 ± 0.00011; in test [1] (peptide modifications: H3K115me1 H3K122me3, binder concentration: 500 nM), 0.0149 ± 0.00053; in test [2] (peptide modifications: H3K115me1 H3K122me3, binder concentration: 10 nM), 0.0251 ± 0.0019; in test [2] (peptide modifications: H3K115me1 H3K122me3, binder concentration: 100 nM) it was 0.0482 ± 0.004; in test [3] (setting [15]) it was 0.00627 ± 0.0014; in test [3] (setting [16]), 0.00548 ± 0.00038. For the same molecule, the entries for the “peptide microarray binding signal” value in test [4] (setting [15]) and in test [4] (setting [16]) were 0.0268 ± 0.0058 and 0.0121 ± 0.00038, respectively.

B7: H3 112-124 I H A Kme2 R V T I M P Kme2 D I (peptide)
chain: IHAKRVTIMPKDI
Turning to B7, the “peptide microarray binding signal” value in test [1] (peptide modifications: H3K115me2 H3K122me2, binder concentration: 50 nM) turned out to be 0.003981 ± 1.6e-05; in test [1] (peptide modifications: H3K115me2 H3K122me2, binder concentration: 500 nM), 0.00729 ± 0.00043; in test [2] (peptide modifications: H3K115me2 H3K122me2, binder concentration: 10 nM), 0.0277 ± 0.0045; in test [2] (peptide modifications: H3K115me2 H3K122me2, binder concentration: 100 nM), 0.0324 ± 0.0023; in test [3] (setting [17]), 0.00387 ± 0.0014; in test [3] (setting [18]) it was 0.00382 ± 0.00021. Further, the “peptide microarray binding signal” value in test [4] (setting [17]) came to 0.0021 ± 6.7e-05; in test [4] (setting [18]), 0.002076 ± 1.9e-05.

B8: H3 112-124 I H A Kme Rcit V T I M P K D I (peptide)
chain: IHAKRVTIMPKDI
B8: the “peptide microarray binding signal” value was found to be 0.00947 ± 0.0002 in test [1] (peptide modifications: H3K115me1 H3R116cit, binder concentration: 50 nM); 0.0238 ± 0.00041 in test [1] (peptide modifications: H3K115me1 H3R116cit, binder concentration: 500 nM); 0.0192 ± 0.00041 in test [2] (peptide modifications: H3K115me1 H3R116cit, binder concentration: 10 nM); 0.037 ± 0.0012 in test [2] (peptide modifications: H3K115me1 H3R116cit, binder concentration: 100 nM); 0.00225 ± 5.2e-05 in test [3] (setting [19]); 0.00434 ± 0.00036 in test [3] (setting [20]). For the same molecule, the “peptide microarray binding signal” value turned out to be 0.00249 ± 6.3e-05 in test [4] (setting [19]) and 0.00248 ± 5.9e-05 in test [4] (setting [20]).

B9: H3 112-124 I H A Kme Rme2a V T I M P K D I (peptide)
chain: IHAKRVTIMPKDI
Take B9: the “peptide microarray binding signal” value in test [1] (peptide modifications: H3K115me1 H3R116me2a, binder concentration: 50 nM) was found to be 0.005172 ± 3.7e-05; in test [1] (peptide modifications: H3K115me1 H3R116me2a, binder concentration: 500 nM) it was 0.0151 ± 0.00091; in test [2] (peptide modifications: H3K115me1 H3R116me2a, binder concentration: 10 nM), 0.0102 ± 0.00057; in test [2] (peptide modifications: H3K115me1 H3R116me2a, binder concentration: 100 nM), 0.0244 ± 0.0083; in test [3] (setting [21]), 0.00434 ± 0.00096; in test [3] (setting [22]), 0.00297 ± 8.7e-05. Moreover, the “peptide microarray binding signal” value in test [4] (setting [21]) was determined as 0.0064 ± 0.00053; in test [4] (setting [22]), 0.00317 ± 0.00013.

B10: H3 112-124 I H A Kme R V T I M P Kac D I (peptide)
chain: IHAKRVTIMPKDI
As to B10, the “peptide microarray binding signal” value turned out to be 0.00345 ± 6.5e-05 in test [1] (peptide modifications: H3K115me1 H3K122ac, binder concentration: 50 nM); 0.0061 ± 0.00013 in test [1] (peptide modifications: H3K115me1 H3K122ac, binder concentration: 500 nM); 0.00746 ± 0.00035 in test [2] (peptide modifications: H3K115me1 H3K122ac, binder concentration: 10 nM); 0.0111 ± 0.00029 in test [2] (peptide modifications: H3K115me1 H3K122ac, binder concentration: 100 nM); 0.00249 ± 0.0011 in test [3] (setting [23]); 0.001484 ± 1.4e-05 in test [3] (setting [24]). In addition, the figures for the “peptide microarray binding signal” value in test [4] (setting [23]) and in test [4] (setting [24]) were 0.000997 ± 1.4e-05 and 0.00104 ± 2.8e-05, respectively.

Source of the values: the supplement of paper PMC4022240.
